Sampled rows, rich in hits. Any-hit rate of the full collection: about 4.3%.
dFosB act-1 – mouse delta FosB homodimer activation; AID 493131; activation, % at 25 µM; purified delta FosB, TAMRA-CDK5 oligo fluorescence polarization; percent of positive-control signal above neutral wells; actives 0.99% (n = 340,000); P13346;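 active means mean activation above about 17%, with every replicate also reaching it, limit read from the data, passing the limit was not always enough; inconclusive means only one of the two conditions met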
Target sequence (P13346 whole entry, looked up): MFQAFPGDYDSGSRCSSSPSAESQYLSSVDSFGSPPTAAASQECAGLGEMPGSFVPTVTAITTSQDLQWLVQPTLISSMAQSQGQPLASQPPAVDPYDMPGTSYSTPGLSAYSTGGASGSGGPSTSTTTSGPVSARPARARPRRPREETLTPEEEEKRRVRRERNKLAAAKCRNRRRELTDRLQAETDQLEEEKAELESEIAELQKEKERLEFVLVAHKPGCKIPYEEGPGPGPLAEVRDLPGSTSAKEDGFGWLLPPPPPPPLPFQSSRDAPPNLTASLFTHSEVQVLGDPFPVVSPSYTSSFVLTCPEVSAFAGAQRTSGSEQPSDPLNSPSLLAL
Yeast superoxide – lowers age-related superoxide in aged yeast cells | S. cerevisiae aged cells, superoxide DHE fluorescence; hits give low values | superoxide response (% of plate mean), % at 10 µM | actives 0.18% (n = 330,000) | AID 2690;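 active means superoxide response under a set limit, about three screen SD below normal, cut at about 65% in these data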;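 further: yeast aged for seven days with compound at 30 °C before DHE staining; 100% = average MFI of all compound-treated wells on the plate with controls excluded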
UBC13 inh – inhibitors of human UBC13 polyubiquitin chain formation; inhibition, % at 20 µM; actives 0.47% (n = 330,000); P61088; TR-FRET; in the data active means inhibition above about 45%, passing the limit was not always enough; inconclusive means no clear call, values can overlap the other calls
Target sequence (P61088 whole entry, looked up): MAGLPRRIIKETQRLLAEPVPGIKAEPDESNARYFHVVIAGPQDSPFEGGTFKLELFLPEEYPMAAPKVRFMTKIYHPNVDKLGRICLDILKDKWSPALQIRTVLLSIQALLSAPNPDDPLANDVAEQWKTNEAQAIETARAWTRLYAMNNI
NR3A LBD binder – modulators (binders) of human NR3A ligand-binding domain | NR3A LBD differential scanning fluorimetry, Tm shift; 0% = protein alone, 100% = glycine-bound protein | Tm shift relative to glycine control, % at 25 µM | actives 2.5% (n = 340,000) | AID 1259313;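 active means melting temperature shift of at least 10% of the positive control shift, at one fixed dose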
NALP1 inh – inhibitors of NALP1 inflammasome in yeast | S. cerevisiae NALP1/ASC/caspase-1 growth, X-gal OD620, 72 h | inhibition, % at 10 µM | actives 0.61% (n = 280,000); in the data active means inhibition mostly above about 24%, no sharp cut-off; inactive means mostly below about 32%
dFosB act-2 – enhances mouse delta FosB homodimer binding to DNA. 2,400 tested, under 10 active. shares compounds with dFosB act-1. AID 588690. activation, % at 24.9 µM. purified delta FosB, TAMRA-CDK5 oligo fluorescence polarization; normalised: neutral wells 0, positive control 100;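 active means highest replicate activation at or above 34% and every replicate reaching that threshold; inconclusive means meets only one of the two criteria; inactive means meets neither criterion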;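 further: higher polarization means more probe DNA bound by delta FosB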
* = called active by the depositor; ? = inconclusive; . = no result given.

SMILES | dFosB act-1 | Yeast superoxide | UBC13 inh | NR3A LBD binder | NALP1 inh | dFosB act-2
CN(C)N=Nc1nc2c(c(=O)n(C)c(=O)n2C)n1CC1CO1 (configuration not stated) | . | 109.2 | -4.1 | -0.3 | 16.4 | .
CN(C)c1nc(NCc2ccccc2)nc(N/N=C/c2cccc(Br)c2)n1 | 57.3* | 91.7 | 2.9 | -5.8 | -3.2 | 3.7
COc1ccc(NC(=O)COC(=O)c2ccc3c(c2)OCCO3)cc1OC | 48.2* | 106.8 | -5.5 | 6.5 | . | 2.4
O=C(NCC(=O)N1CC=C(c2ccccc2)CC1)c1ccc(F)cc1 | 6.0 | 91.8 | 19.5 | 1.1 | . | .
O=C(Nc1ccon1)c1sc2cc(Cl)ccc2c1Cl | 40.9* | 98.5 | -2.4 | 0.9 | 14.4 | 3.6
O=C(CNC(=O)c1cccc(Br)c1)N/N=C/c1ccc2c(c1)OCO2 | 18.4* | 87.2 | -8.6 | 0.2 | 17.0 | 2.7
COc1ccc(NC(=O)Cn2cc(C#N)c3ccccc32)cc1 | 41.7* | 100.0 | 17.0 | 0.5 | 5.5 | 1.8
COc1cccc(NC(=S)N2CCc3cc(OC)c(OC)cc3C2COc2ccc3c(C)cc(=O)oc3c2)c1 (configuration not stated) | 65.2* | 78.2 | 11.9 | -3.2 | 9.6 | 1.1
CNc1nc(N/N=C/c2cc3c(cc2[N+](=O)[O-])OCO3)nc(Nc2ccccc2)n1 | 55.4* | 135.4 | -26.7 | -2.5 | 9.3 | 6.0
COc1ccccc1N(C)S(=O)(=O)c1ccc(C(=O)OCC(=O)Nc2ccc(C(N)=O)cc2)cc1 | 65.9* | 95.8 | 2.8 | -4.2 | . | 2.4
CCOC(=O)c1c(NC(=O)C2c3ccccc3Oc3ccccc32)sc(C(N)=O)c1C | 31.8* | 105.4 | 18.6 | -10.4 | -12.5 | 2.4
COc1ccc(CC(=O)OCC(=O)Nc2ccc(C(=O)Nc3ccc(OC)cc3)cc2)cc1 | 22.4* | 99.4 | -14.3 | 6.3 | -2.0 | 6.1
Cc1cc(=O)n2cccc(O)c2n1 | 9.0 | 103.1 | -18.8 | -0.7 | 4.4 | .
Cc1ccc(N2C(=O)C3C4C=CC(CNC(=S)Nc5ccc(F)cc5)(O4)C3C2=O)cc1 (configuration not stated) | -2.4 | 92.5 | -4.9 | -3.7 | 19.5 | .
Nc1ccc(C(=O)NC23CC4CC(CC(C4)C2)C3)cc1 | -4.4 | 106.5 | 2.0 | -0.2 | 3.4 | .
CN1C(C(=O)NCc2cccc(C(F)(F)F)c2)CC2Cn3c(nc4cc5ccccc5cc43)C21 (configuration not stated) | -11.8 | 81.6 | 8.6 | -0.4 | . | .
Cc1cc(=O)[nH]c(NN=Cc2c(Cl)cccc2Cl)n1 | -13.4 | . | . | 1.3 | . | .
COc1cc(C(=O)Nc2nc3ccc4nc(C)sc4c3s2)cc(OC)c1OC | 6.1 | 97.3 | 12.7 | -8.0 | -2.5 | .
COc1cc(-n2c(=O)c3ccccc3n(Cc3cccc(C)c3)c2=O)cc(OC)c1OC | 53.2* | 103.8 | -0.5 | 0.5 | 3.5 | 4.5
CC(OC(=O)c1ccc(Cl)nc1)C(=O)Nc1ccc(S(=O)(=O)N2CCCC2)cc1 (configuration not stated) | -10.7 | 104.0 | -2.9 | 0.8 | . | .
O=C(COC(=O)c1cc(Br)ccc1O)Nc1ccc2c(c1)OCO2 | 43.5* | 129.3 | -3.5 | -4.0 | . | -1.8
CSCCC(NS(=O)(=O)c1ccccc1F)C(=O)Nc1cccc(C)n1 (configuration not stated) | -10.8 | 101.4 | -0.2 | 0.2 | -6.7 | .
CCc1noc(C)c1C(=O)Nc1cc(S(=O)(=O)N(CC)CC)ccc1N1CCOCC1 | -11.5 | 89.8 | -2.2 | -1.9 | . | .
Cc1cc(C)cc(N2C(=O)C=CC2=O)c1 | -1.9 | . | . | 1.6 | . | .
O=C(COc1coc(CN2CCCc3ccccc32)cc1=O)Nc1ccc([N+](=O)[O-])cc1 | 27.8* | 109.4 | -21.8 | 3.3 | . | 6.8
SMILES | dFosB act-1 | Yeast superoxide | UBC13 inh | NR3A LBD binder | NALP1 inh | dFosB act-2
COc1cccc(C(=O)Nc2ccc(NC(=O)c3ccco3)c(Cl)c2)c1 | 23.5* | 102.7 | -3.4 | 7.6 | 12.3 | 3.0
COc1ccc(NC(=O)c2cn(-c3ccccc3)nc2-c2ccncc2)cc1 | 6.6 | 94.5 | 8.5 | -2.7 | -2.7 | .
O=C(COC(=O)c1ccc2ncsc2c1)NCc1ccccc1Cl | 23.5* | 93.6 | -8.5 | 1.2 | . | -5.7
CC1CCCC(NC(=O)c2ccc3c(c2)NC(=O)CS3)C1C (configuration not stated) | -0.4 | 91.4 | 3.0 | 0.9 | 5.2 | .
O=C(NC1=NCCS1)c1cc(-c2ccc(F)cc2)nc2ccccc12 | -22.5 | 119.1 | -2.1 | -28.0 | 15.5 | .
CC(=O)c1cccc(NC(=S)N2CCN(S(=O)(=O)c3ccccc3)CC2)c1 | -12.4 | 112.4 | 7.5 | -0.5 | 8.8 | .
CCCCCCCCCCCC1N=C(N)NC(CCCO)=C1C(=O)OC (configuration not stated) | 42.1* | . | . | 0.0 | . | ?
Cc1ccccc1CNc1ccc(C(CC(N)=O)NC(=O)c2ccccc2)cc1[N+](=O)[O-] (configuration not stated) | 27.5* | 110.0 | -44.2 | -10.1 | . | -1.3
O=C(c1ccc(SCc2ccco2)c([N+](=O)[O-])c1)N1CCOCC1 | -4.7 | 96.6 | -9.9 | -0.9 | 14.3 | .
Cn1c(=O)c(=O)n(C)c2cc(S(=O)(=O)CCC(=O)Nc3cccc(C(F)(F)F)c3)ccc21 | 20.6* | 90.6 | 5.7 | -0.2 | 5.8 | 3.2
Cc1ccc2cccc(Oc3ncnc4scc(-c5ccccc5)c34)c2n1 | -9.3 | 100.9 | 4.9 | 1.8 | 50.1 | .
O=[N+]([O-])c1ccc(NC(=S)NCc2ccc(F)cc2)cc1 | 4.3 | 101.2 | 2.6 | 7.5 | -0.3 | .
COc1ccc(-n2nc(C(=O)Nc3ccc4c(c3)OCO4)c3ccccc3c2=O)c(OC)c1 | 12.9 | 115.5 | -2.8 | -0.9 | 10.1 | .
NS(=O)(=O)c1ccc(CNC(=O)c2cc(-c3ccccn3)nc3ccc(Cl)cc23)cc1 | 21.2* | 91.2 | -15.7 | -10.8 | 4.0 | -2.2
CCN(CC)S(=O)(=O)c1ccc(N2CCN(C)CC2)c(NC(=O)c2cc(=O)c3ccccc3o2)c1 | -4.3 | 118.9 | 0.5 | 2.3 | -28.7 | .
COC(=O)c1c(NC(=O)CSc2ncnc3[nH]ncc23)sc2c1CCC2 | 28.8* | 98.8 | 9.0 | 0.8 | -2.9 | 2.7
COc1ccc(-c2cn3cccnc3n2)cc1NC(=O)c1ccc(Br)o1 | -0.9 | 100.8 | -10.6 | -1.6 | -11.5 | .
CCN(CC)S(=O)(=O)c1ccc(NS(=O)(=O)c2ccc(C)c(C)c2)cc1 | -8.4 | 85.3 | 6.0 | -8.4 | 4.0 | .
O=C(NCc1nnnn1-c1ccc(F)c(F)c1)c1ccc(S(=O)(=O)N2CCOCC2)cc1 | -2.9 | 116.0 | -1.4 | 3.3 | . | .
Nc1nc(SCC(=O)Nc2ccc(C(F)(F)F)cc2)[nH]c(=O)c1NC(=O)c1ccc(F)c(F)c1 | 49.9* | 93.9 | -8.4 | 27.9* | 8.5 | -0.6
Nc1cccc(CCc2ccncc2)c1 | -1.0 | 101.4 | -3.9 | -1.2 | 20.4 | .
Cc1ccc(-n2nc3c(=O)n(CC(=O)NCCc4ccc(Cl)cc4)nc(C)c3c2C)cc1 | 50.6* | 89.5 | -3.9 | -0.7 | -2.7 | 0.1
COc1ccc(-c2nnn(CC(=O)NCc3cccs3)n2)cc1OC | 29.6* | 104.7 | -24.1 | -2.9 | 29.0 | -1.5

High-throughput results deposited in PubChem BioAssay by several laboratories.
